bovine MsrA act: activates bovine MsrA enzyme. purified bovine MsrA, absorbance read-out. activation, % at 10.6 µM. actives 0.3% (n = 360,000). AID 602163; in the data active means activation above about 7.5%;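 further: 0% = vehicle and 100% = reference activator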
PKA-R1A activ: activators of PKA-R1A complex. P00514+P68181. AID 504707. activation, % at 11.4 µM. PKA-R1A dissociation, Cy5-IP20 fluorescence polarization; scaled: DMSO 0%, 113 µM cGMP 100%. actives 0.083% (n = 340,000);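 active means percent activation above the mean of all tested compounds plus 3 SD, cut at about 19% in these data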;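 further: higher means more PKAc released from R1A so a rise in polarization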
PKA-R2B act: activates the human PKA-R2B holoenzyme complex. actives 0.079% (n = 340,000). activation, % at 11.4 µM. PKA-R2B holoenzyme dissociation, Cy5-IP20 fluorescence polarization; R2B truncated from residue 108, S112A mutant; 0% DMSO only, 100% 113 µM cGMP. P22694+P31323;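 active means activation above a cutoff set at the mean over all compounds plus 3 SD, cut at about 18% in these data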;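 further: higher means more holoenzyme dissociation and a rise in polarization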
Target sequence (P31323 whole entry, looked up, other chains not shown, the tested form may be a part): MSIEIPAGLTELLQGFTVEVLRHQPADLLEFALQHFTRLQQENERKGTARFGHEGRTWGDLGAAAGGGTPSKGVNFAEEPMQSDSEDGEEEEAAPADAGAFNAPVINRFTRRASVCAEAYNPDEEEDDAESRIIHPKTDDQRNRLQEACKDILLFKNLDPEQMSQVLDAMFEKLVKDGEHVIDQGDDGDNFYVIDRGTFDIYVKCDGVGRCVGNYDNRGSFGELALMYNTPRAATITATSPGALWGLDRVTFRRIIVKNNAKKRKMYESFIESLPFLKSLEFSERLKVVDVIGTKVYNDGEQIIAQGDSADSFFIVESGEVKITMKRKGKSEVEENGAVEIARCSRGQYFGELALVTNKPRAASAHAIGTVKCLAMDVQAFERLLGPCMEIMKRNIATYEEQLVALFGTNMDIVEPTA
SUMO Mot1 rescue: SUMOylation pathway inhibition by Mot1-301 growth rescue | S. cerevisiae Mot1-301 growth rescue, ATP luminescence, 38.5C; percent above DMSO median, 100 means doubled | growth rescue, % at 18.8 µM | actives 1% (n = 320,000);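 active means every valid replicate shows activation above 250% relative to neutral control wells; inactive means the rest, any valid replicate at or below 250%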;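 further: OY570 slx delta 5 strain wells were the positive control but not used for scaling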
MsrA inh: inhibitors of bovine MsrA. inhibition, % at 15.5 µM. actives 0.75% (n = 360,000). purified bovine MsrA, absorbance read-out; in the data active means inhibition above about 4.5%;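 further: 0% = vehicle wells with enzyme and 100% = reference inhibitor wells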
MsrA act confirm: bovine methionine sulfoxide reductase A activation confirmed; actives 12% (n = 1,000); activation, % at 10.6 µM; shares compounds with bovine MsrA act; AID 602270; purified bovine MsrA, absorbance read-out; in the data active means activation above about 4%;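 further: enzyme coupled to thioredoxin and thioredoxin reductase with NADPH; 0% = vehicle wells and 100% = reference activator wells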
Starred values were filed as active, the others as inactive. This is a sample that favours compounds with a hit; in the whole collection about 2% have one here.

What do the screens show for `CCN(CC)C(=O)CSc1ncnc2sc(-c3ccccc3)cc12`?
bovine MsrA act: 7.7*; PKA-R1A activ: 2.1; PKA-R2B act: 2.8; MsrA inh: 1.6; MsrA act confirm: 1.2

How did O=C(CC1CCCCC1)Nc1ccc(-c2ccc3nncn3n2)cc1 do in these assays?
bovine MsrA act: 7.7*; PKA-R1A activ: -3.3; PKA-R2B act: -5.1; MsrA inh: 0.3; MsrA act confirm: -0.7

How did COc1cc(OC)cc(-c2nc3ccccc3s2)c1 do in these assays?
bovine MsrA act: 0.2; PKA-R1A activ: 0.5; PKA-R2B act: -6.7; SUMO Mot1 rescue: 10.8; MsrA inh: -0.6

What do the screens show for `O=C(NCCN1CCOCC1)c1ccccc1Cl`?
bovine MsrA act: 16.9*; PKA-R1A activ: -4.2; PKA-R2B act: -4.3; SUMO Mot1 rescue: 3.9; MsrA inh: -0.5; MsrA act confirm: -0.8

What do the screens show for `COCCNC(=O)C1CCCN(C(=O)c2ccc(F)c(C)c2)CC1` (stereo not given)?
bovine MsrA act: -2.2; MsrA inh: -1.2

What do the screens show for `Cc1n[nH]c(=S)n(/N=C/c2cccs2)c1=O`?
bovine MsrA act: -1.2; PKA-R1A activ: -1.6; PKA-R2B act: 3.2; SUMO Mot1 rescue: -3.8; MsrA inh: 1.3

Results for O=S1(=O)CCN(Cc2ccc(Cl)c(Cl)c2)CC1 ?
bovine MsrA act: -7.5; PKA-R1A activ: -2.2; PKA-R2B act: 7.1; SUMO Mot1 rescue: -14.8; MsrA inh: -0.4

What do the screens show for `CCn1cc(/C=C(\NC(=O)c2cc(OC)c(OC)c(OC)c2)C(=O)NCCN2CCOCC2)c2ccccc21`?
bovine MsrA act: -4.4; PKA-R1A activ: 5.4; PKA-R2B act: -9.1; SUMO Mot1 rescue: -13.8; MsrA inh: 1.8

What do the screens show for `COc1ccc(-c2nnc(SCC(=O)NC(=O)NCc3ccccc3)o2)cc1`?
bovine MsrA act: 9.7*; PKA-R1A activ: -0.4; PKA-R2B act: -1.1; MsrA inh: 0.3; MsrA act confirm: -1.1

How did CN(C)CCCn1c2c(c(SCC(=O)Nc3cccc4ccccc34)nc1=O)CCCC2 do in these assays?
bovine MsrA act: 11.2*; PKA-R1A activ: -5.6; PKA-R2B act: -9.9; SUMO Mot1 rescue: -9.7; MsrA inh: -0.7; MsrA act confirm: 0.5

Results for Cc1ccc(S(=O)(=O)NC(c2ccccc2)C(C)C(=O)n2nc(C)cc2C)cc1 (stereo not given) ?
bovine MsrA act: 8.1*; PKA-R1A activ: -4.3; PKA-R2B act: 8.1; SUMO Mot1 rescue: -4.3; MsrA inh: -0.2; MsrA act confirm: 0.6

Results for CCOC(=O)c1c2c(n(-c3ccc(OC)cc3)c1C)C(=O)C(=O)c1ccccc1-2 ?
bovine MsrA act: 7.7*; PKA-R1A activ: -5.9; PKA-R2B act: 2.2; MsrA act confirm: 6.2*

What do the screens show for `CC(C)(C)C(c1nc2ccccc2[nH]1)n1c(-c2cc(Cl)cc(Cl)c2)nc2ccccc21` (stereo not given)?
MsrA inh: 0.2

Results for CC(C)Cn1[nH]c2c3c(ccc2c1=O)C(=O)c1ccccc1C3=O ?
bovine MsrA act: 7.8*; PKA-R1A activ: 6.1; PKA-R2B act: -4.8; SUMO Mot1 rescue: -36.6; MsrA act confirm: 3.2

What do the screens show for `O=C(O)CSc1ncccn1`?
bovine MsrA act: -5.0; PKA-R1A activ: -16.1; PKA-R2B act: -7.7; SUMO Mot1 rescue: -18.8; MsrA inh: 0.5

How did COc1ccccc1OCc1ccc(C(=O)Nc2ccccc2)cc1 do in these assays?
bovine MsrA act: 11.9*; PKA-R1A activ: -5.8; PKA-R2B act: -3.8; SUMO Mot1 rescue: -13.8; MsrA inh: -0.1; MsrA act confirm: 1.2

What do the screens show for `COC1=CC(=O)c2c(ccc3ncnc(N)c23)C1=O`?
bovine MsrA act: 35.4*; PKA-R1A activ: -5.3; PKA-R2B act: 10.0; MsrA inh: 1.7; MsrA act confirm: 30.3*

What do the screens show for `COC(=O)[C@]12C[C@H](CC(=O)N3CCCC3)C(=O)N(CCC3=CCCCC3)C1=C[C@H](C(C)(C)C)O[C@@H]2C`?
MsrA inh: 0.8

How did COc1ccc(-c2csc(NC(=O)c3ccccc3NS(=O)(=O)c3ccc(F)c(F)c3)n2)cc1 do in these assays?
bovine MsrA act: 14.5*; PKA-R1A activ: -8.7; PKA-R2B act: -12.9; SUMO Mot1 rescue: -6.0; MsrA inh: 1.9; MsrA act confirm: -4.3

What do the screens show for `CCCC(=O)Nc1sc(C)c(-c2ccc(OC)cc2)c1C#N`?
bovine MsrA act: -0.8; PKA-R1A activ: -8.5; PKA-R2B act: 5.2; SUMO Mot1 rescue: 3.4; MsrA inh: 0.0

How did CC(CN1CCCC1)OC(=O)c1ccccc1Cl (stereo not given) do in these assays?
bovine MsrA act: -4.4; PKA-R1A activ: -9.3; PKA-R2B act: -8.5; SUMO Mot1 rescue: 11.8; MsrA inh: 0.4

How did COc1cccc(CC(=O)OCC(=O)c2cc(OC)c(OC)c(OC)c2)c1 do in these assays?
bovine MsrA act: 8.7*; PKA-R1A activ: 2.3; PKA-R2B act: 2.6; SUMO Mot1 rescue: -2.4; MsrA inh: -0.8; MsrA act confirm: -2.4

How did Cc1nn(C)c(C)c1CN(C)C(=O)C1c2ccccc2Oc2ccccc21 do in these assays?
bovine MsrA act: -2.9; PKA-R1A activ: -0.7; PKA-R2B act: -3.8; SUMO Mot1 rescue: -15.6; MsrA inh: 0.2

Results for C[C@@H]1CN([C@H](C)CO)C(=O)CCCn2nncc2CO[C@H]1CN(C)Cc1cccnc1 ?
bovine MsrA act: -0.2; PKA-R1A activ: -11.3; PKA-R2B act: -2.1; MsrA inh: 0.3

How did COc1cc(NC(=O)c2cc(-c3cc(F)ccc3OC(C)C)n[nH]2)cc(OC)c1OC do in these assays?
bovine MsrA act: 9.4*; MsrA inh: 0.5; MsrA act confirm: -0.9

What do the screens show for `Cc1ccc(-c2noc(COc3ccccc3C)n2)cc1`?
bovine MsrA act: 8.1*; PKA-R1A activ: -0.1; PKA-R2B act: -10.0; MsrA inh: 1.3; MsrA act confirm: -2.8

How did O=C(Nc1ccc2c(c1)OCCO2)C1c2ccccc2OCC(=O)N1CCc1c[nH]c2ccccc12 (stereo not given) do in these assays?
bovine MsrA act: 8.0*; MsrA inh: -0.4; MsrA act confirm: -2.0

What do the screens show for `O=C(NCCc1ccc(Cl)cc1)C12CC3CC(CC(O)(C3)C1)C2`?
bovine MsrA act: 9.2*; PKA-R1A activ: -5.1; PKA-R2B act: -4.6; SUMO Mot1 rescue: 6.4; MsrA inh: -0.5; MsrA act confirm: -3.5

Results for Nn1c(SCC(=O)NC2CCCc3ccccc32)nnc1-c1cccs1 (stereo not given) ?
bovine MsrA act: 8.7*; PKA-R1A activ: 2.1; PKA-R2B act: -2.2; SUMO Mot1 rescue: -6.0; MsrA inh: 1.0; MsrA act confirm: 0.3

What do the screens show for `Cc1ccc(C(=O)NCC(=O)N2CCN(c3ncccn3)CC2)s1`?
bovine MsrA act: 9.2*; PKA-R1A activ: -1.1; PKA-R2B act: -3.7; SUMO Mot1 rescue: 22.3; MsrA inh: -1.0; MsrA act confirm: -0.4

Results for COc1ccc(NC(=O)N(C)C[C@@H]2OCc3cnnn3CCCC(=O)N([C@H](C)CO)C[C@H]2C)c(OC)c1 ?
MsrA inh: 1.0

Screening data: PubChem, several laboratories
